Screens from PubChem BioAssay.
DT40 TDP1 CPT = growth inhibition of DT40 Tdp1-/-;hTDP1 cells with camptothecin (screen for TDP1 inhibitors). chicken DT40 Tdp1-/-;hTDP1 cells + 20 nM CPT, ATP luminescence, 48 h. Potency, µM (titrated, usually from 46.2 µM), inactives show top-dose activity change, negative = growth inhibition, most hits filed as inhibitors. hit rate 12% among 420,000; note: % is set by controls: 0 for no effect and ±100 for the full control effect; nearly all actives have a fitted effect of over 55% in size
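Cell growth measured by CellTiter-Glo luminescence after a minimum 48 h, 37 C compound exposure with 20 nM CPT in Tdp1-knockout DT40 cells stably expressing hTDP1, seeded 400/well; qHTS titration format.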
HT1080 IDH1KD tx = HT-1080 IDH1 knockdown cell toxicity (counter line). hit rate 2% among 360,000. Potency, µM (doses to about 46.1 µM), for the others: at the top dose activity, negative = toxicity, hits mostly cytotoxic. HT-1080 IDH1 knockdown viability, ATP luminescence, 48 h;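 note: 0% = DMSO wells and -100% = cell-free medium wells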
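HT-1080-IDH1KD cells (IDH1 knocked down), 750/well in RPMI with 5% FBS, treated with compound 48 h at 37 degrees C. Viability by CellTiter-Glo luminescence, normalised to DMSO and no-cell wells; concentration-response curves classed.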
HT1080NT lethal = kills 2HG-producing HT-1080-NT fibrosarcoma cells. AID 686970. Potency, µM (doses to about 46.1 µM), inactives show top-dose activity, negative = less viability, actives largely listed as cytotoxic. hit rate 1.6% among 360,000. HT-1080-NT fibrosarcoma viability, CellTiter-Glo ATP luminescence, 48 h;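 note: NT is the 2HG producing partner of a matched IDH1 knockdown line; 0% = DMSO-treated cells and -100% = media-only wells without cells; nearly all actives have a fitted effect of over 55% in size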
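Viability by CellTiter-Glo luminescence after 48 h compound exposure at 37C of HT-1080-NT cells (750/well, RPMI, 5% FBS). % activity scaled between DMSO wells and medium-only wells, then curve-fitted and categorized by curve class.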
HepG2 tox = kills HepG2 cells in TGF-b inhibitor counter-screen | HepG2 CAGA-GFP viability, ATP luminescence, 18 h | Potency, µM (series often up to 46.1 µM), inactives show at the top dose activity change, negative = cytotoxicity, usual class: cytotoxic | hit rate 0.76% among 410,000
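CellTiter-Glo luminescence gave cytotoxicity after 18 hours at 37 degrees C. The cells were HepG2 CAGA-GFP in 1% FBS DMEM, stimulated with 500 pg/mL TGF-beta after compound addition. %Activity was normalised to no-cell wells (complete cell-killing) and DMSO (no toxicity), and curves were fitted and classified.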
DT40 TDP1 no CPT = qHTS for Inhibitors of human tyrosyl-DNA phosphodiesterase 1 (TDP1): qHTS in cells in absence of CPT. DT40 Tdp1-/- hTDP1 cells, no CPT, ATP luminescence, 48 h. Potency, µM (doses to about 46.2 µM), without a hit: at the highest dose activity change, negative = growth inhibition, actives largely listed as inhibitors. hit rate 15% among 420,000. AID 686978, 2013; note: % is set by controls: 0 for no effect and ±100 for the full control effect; nearly all actives have a fitted effect of over 55% in size
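Seeded 400 DT40-hTDP1 cells/well (vehicle DMSO, no 20 nM CPT); pinned compounds; ≥48 hr at 37 °C; CellTiter-Glo luminescence as viability measure.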
TGFb SMAD3 inh = TGF-b pathway inhibition | HepG2 CAGA-GFP TGF-b/SMAD3 reporter, GFP fluorescence, 18 h; TGF-beta stimulated, 500 pg/mL final | Potency, µM (titrated, usually from 46.1 µM), for the others: at the highest dose activity, negative = inhibition, actives largely listed as inhibitors | hit rate 1.2% among 410,000 | AID 588855; note: % is set by controls: 0 for no effect and ±100 for the full control effect; nearly all actives have a fitted effect of over 65% in size
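Read-out: total well GFP (ex488/em500-530) summed from mean per-cell fluorescence. Cells: HEPG2 CAGA-GFP, 1% FBS DMEM, 18 h at 37 degrees C with 500 pg/mL final TGF-beta. Unstimulated wells served as the full-inhibition control; stimulated DMSO wells = 0%.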
Starred values were filed as active, the others as inactive; ? = inconclusive; . = no result given. Sampled rows, rich in hits. Any-hit rate of the full collection: about 17%. Calls come from the whole dose curve; as a rule, active = well fitted curve in the direction sought with a large enough effect; inconclusive = small, poorly fitted or top-dose-only effect, or another doubt; inactive = no such curve, though single readings can be large; an effect the other way counts as inactive or inconclusive. Potency is the fitted concentration of half-maximal effect.

SMILES	DT40 TDP1 CPT	HT1080 IDH1KD tx	HT1080NT lethal	HepG2 tox	DT40 TDP1 no CPT	TGFb SMAD3 inh
Cc1cccc(NC(=O)Cn2c(=O)n3nc(CCn4nc(C)cc4C)nc3c3ccccc32)c1	18µM*	-3%	10%	-14%	13µM*	12%
CC(C)c1ccc(S(=O)(=O)NCc2ccc3c(c2)CCN3C(=O)c2ccccc2)cc1	23µM*	.	.	-11%	15µM*	?
Cc1cc(C)n(-c2nc3c(c(=O)[nH]c(=O)n3C)n2CC(O)COc2ccc(Cl)cc2Cl)n1 (centres undefined)	6.5µM*	?	?	-11%	5.8µM*	-18%
CCOc1cccc(C2C=C(c3ccc4c(c3)OCO4)NC(c3cccc(Br)c3)N2)c1O (centres undefined)	10µM*	.	.	-54%	10µM*	?
COc1cccc(C(=O)NNC(=S)NC2CCCCC2)c1	16µM*	0%	0%	-12%	?	-30%
Cc1ccccc1C1c2[nH]c3ccccc3c2C[C@H]2C(=O)N(C3CC3)CC(=O)N12 (some centres undefined)	?	-7%	?	7%	?	1%
CCc1c(Cl)nc(N)nc1Nc1ccccc1Cl	-13%	-18%	1%	-29%	-19%	-8%
CC(=O)c1ccc(N2CCN(S(=O)(=O)c3cc(-c4cc(C)no4)ccc3C(C)C)CC2)cc1	?	-17%	5%	-5%	?	-1%
Cc1nc(Nc2ccccc2)sc1C	4%	7%	-28%	-11%	19%	0%
CC(C)OC(=O)c1cc2c(ccn2C)n1CC(=O)N1CCC(Cc2ccccc2)CC1	?	?	-28%	-8%	21µM*	?
CCOC(=O)C1CCCN(C(=O)c2cc(S(=O)(=O)N3CCCCC3)c[nH]2)C1 (centres undefined)	-1%	-8%	1%	-19%	-9%	-16%
CCC(Sc1nc2cc3c(cc2c(=O)n1Cc1ccco1)OCO3)C(=O)Nc1ccccc1OC (centres undefined)	8.2µM*	-3%	-14%	-9%	8.2µM*	-3%
COc1ccc(N2C(c3cc(OC)cc(OC)c3)=Cc3ccccc3C2CC(C)=O)cc1 (centres undefined)	?	-28%	-24%	.	16µM*	.
CC(C)c1ccc(NC(=O)C2CCCN(S(=O)(=O)c3cccc4nsnc34)C2)cc1 (centres undefined)	4.6µM*	.	.	-32%	10µM*	?
CC(C)=CCC[C@H](C)C[C@@H]1Cc2[nH]c(=S)[nH]c(=O)c2[C@@H](c2ccc(F)cc2)O1	?	-26%	-22%	.	26µM*	.
O=C(Nc1c2c(nc3c1CCC3)CCCC2)c1ccccn1	-4%	-1%	-3%	-8%	-26%	-4%
COc1cc(OC)cc(-c2sc3ccc(OC)cc3c2C#CCO)c1	?	?	?	-30%	21µM*	?
Cc1[nH]c2ccccc2c1C(=O)C(C)OC(=O)c1ccc([N+](=O)[O-])o1 (centres undefined)	?	?	?	-40%	16µM*	?
Brc1ccc2c(c1)-c1ccccc1C1=NCCN12	1.5µM*	16µM*	23µM*	-2%	0.82µM*	16µM*
CCCCC[C@@H]1C=C(C(=O)O)[C@H](c2cccc(C)c2)N1S(=O)(=O)c1ccc(C)cc1	-20%	-11%	-11%	-12%	-20%	?
